This note sets out measurements from PubChem BioAssay (NCI).

Molecules are shown by their SMILES. Compounds without any hit were thinned out: in the full panel of roughly 79,000, 15% have a hit. A number with no mark means an inactive call. Calls of active or inactive are those of the source. Rule as the data show it: active = growth inhibition above about 70%; inactive = the rest.

The nature of experiment [1]: NCI Yeast Anticancer Drug Screen. Data for the rad50 strain (AID 155).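 Also: 0% = growth of vehicle-only cultures of the same strain.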 The following applies: S. cerevisiae rad50 strain growth inhibition, stronger effect = higher value. Put shortly: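 DNA repair mutant yeast, compound exposure, growth read-out; inhibition is taken relative to vehicle.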
Experiment [2] can be described thus: NCI Yeast Anticancer Drug Screen. Data for the mec2-1 strain (AID 157). Particulars: S. cerevisiae mec2-1 strain, stronger effect = higher value. In short, it runs like this:
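Mutant yeast (mec2-1) grown with compound; growth inhibition relative to vehicle control reported.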

Experiment [3] can be described thus: NCI Yeast Anticancer Drug Screen. Data for the sgs1 mgt1 strain (AID 161).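 Also: 0% = growth of cultures given vehicle only.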 The following applies: S. cerevisiae sgs1 mgt1 strain, stronger effect = higher value. Put shortly:
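Growth of a repair-deficient yeast mutant was monitored after compound treatment and expressed as inhibition relative to vehicle-treated cultures.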

The nature of experiment [4]: NCI Yeast Anticancer Drug Screen. Data for the cln2 rad14 strain (AID 165).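 Also: 0% = growth equal to vehicle treated cultures.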 The following applies: S. cerevisiae cln2 rad14 strain, stronger effect = higher value. In short, it runs like this:
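Readout is yeast growth inhibition versus vehicle-treated controls, using a strain with cln2 and rad14 alterations exposed to compound.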

Experiment [5] in a line: NCI Yeast Anticancer Drug Screen. Data for the bub3 strain (AID 167). The following applies: S. cerevisiae bub3 mutant strain, stronger effect = higher value. Put shortly:
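In this screen, a yeast mutant lacking normal mitotic checkpoint function is challenged with compound. Relative growth versus vehicle gives the inhibition value.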

A short description of experiment [6]: NCI Yeast Anticancer Drug Screen. Data for the mlh1 rad18 strain (AID 175). The following applies: S. cerevisiae mlh1 rad18 strain growth inhibition, stronger effect = higher value. In short, it runs like this:
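Genetically defined yeast (DNA repair-deficient) exposed to compounds; growth inhibition determined relative to vehicle.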

[7] abbreviates: at 5.0 µM (retest, dose inferred, filed as 0.5).
Setting [8] is: at 50.0 µM (retest, dose inferred, filed as 5.0).

With `O=S(=O)(c1cc(Cl)ccc1Cl)N1CCc2ccccc2C1`, the growth inhibition in experiment [1] (setting [7]) was 14%; in experiment [1] (setting [8]), 3%; in experiment [1] (at 50.0 µM), 16.1%; in experiment [2] (setting [7]), -28%; in experiment [2] (setting [8]) it was -13%; in experiment [2] (at 50.0 µM), -25.6%. Moreover, the growth inhibition in experiment [3] (setting [7]) is -1%; in experiment [3] (setting [8]) it was 12%; in experiment [3] (at 50.0 µM), 25.6%; in experiment [4] (setting [7]), -1%; in experiment [4] (setting [8]), 15%; in experiment [4] (at 50.0 µM) it was -11.4%. The growth inhibition was 18% in experiment [5] (setting [7]); 12% in experiment [5] (setting [8]); 5% in experiment [5] (at 50.0 µM); -17% in experiment [6] (setting [7]); -31% in experiment [6] (setting [8]); -9.85% in experiment [6] (at 50.0 µM).
For `CN1CCN(CCCN)CC1`, the growth inhibition was -8% in experiment [1] (setting [7]); 8% in experiment [1] (setting [8]); 3.7% in experiment [1] (at 50.0 µM); -3% in experiment [2] (setting [7]); -25% in experiment [2] (setting [8]); 25.1% in experiment [2] (at 50.0 µM). Moreover, the growth inhibition in experiment [3] (setting [7]) is -4%; in experiment [3] (setting [8]), -3%; in experiment [3] (at 50.0 µM), -29.9%; in experiment [4] (setting [7]) it was 4%; in experiment [4] (setting [8]), -4%; in experiment [4] (at 50.0 µM), 29.9%. Also, the growth inhibition is 17% in experiment [5] (setting [7]); -14% in experiment [5] (setting [8]); -18% in experiment [5] (at 50.0 µM); -2% in experiment [6] (setting [7]); 5% in experiment [6] (setting [8]); 11.1% in experiment [6] (at 50.0 µM).
Turning to `O=c1[nH]ncc(SCc2ccccc2)c1SCc1ccccc1`, the growth inhibition in experiment [1] (setting [7]) was 8%; in experiment [1] (setting [8]), 35%; in experiment [1] (at 50.0 µM) it was 97.2% (active); in experiment [2] (setting [7]), 3%; in experiment [2] (setting [8]) it was 53%; in experiment [2] (at 50.0 µM) it was 97.9% (active). The growth inhibition in experiment [3] (setting [7]) was 1%; in experiment [3] (setting [8]), 58%; in experiment [3] (at 50.0 µM), 98% (active); in experiment [4] (setting [7]), 8%; in experiment [4] (setting [8]), 31%; in experiment [4] (at 50.0 µM), 96.1% (active). Also, the growth inhibition is 14% in experiment [5] (setting [7]); 37% in experiment [5] (setting [8]); 98.4% (active) in experiment [5] (at 50.0 µM); 8% in experiment [6] (setting [7]); 57% in experiment [6] (setting [8]); 96.5% (active) in experiment [6] (at 50.0 µM).
As for `Nc1ccc2ccccc2c1N=Cc1ccccc1[N+](=O)[O-]`, the growth inhibition in experiment [1] (setting [7]) was -3%; in experiment [1] (setting [8]) it was 72% (active); in experiment [1] (at 50.0 µM) it was 85.8% (active); in experiment [2] (setting [7]), -10%; in experiment [2] (setting [8]), 90% (active); in experiment [2] (at 50.0 µM), 29.8%. The growth inhibition in experiment [3] (setting [7]) is 5%; in experiment [3] (setting [8]), 92% (active); in experiment [3] (at 50.0 µM), 96.8% (active); in experiment [4] (setting [7]), -9%; in experiment [4] (setting [8]) it was 54%; in experiment [4] (at 50.0 µM), -40.1%. The growth inhibition was 15% in experiment [5] (setting [7]); 85% (active) in experiment [5] (setting [8]); 30.2% in experiment [5] (at 50.0 µM); 11% in experiment [6] (setting [7]); 91% (active) in experiment [6] (setting [8]); 84.3% (active) in experiment [6] (at 50.0 µM).
For `CC(C)(C)C(=O)CC(=O)C(F)(F)C(F)(F)C(F)(F)F.CC(C)(C)C(=O)CC(=O)C(F)(F)C(F)(F)C(F)(F)F.CC(C)(C)C(=O)CC(=O)C(F)(F)C(F)(F)C(F)(F)F.[Er]`, the growth inhibition in experiment [1] (setting [7]) was 92% (active); in experiment [1] (setting [8]), 28%; in experiment [1] (at 50.0 µM), 92.5% (active); in experiment [2] (setting [7]) it was 65%; in experiment [2] (setting [8]), 9%; in experiment [2] (at 50.0 µM), 91% (active). In addition, the growth inhibition in experiment [3] (setting [7]) was 43%; in experiment [3] (setting [8]), 38%; in experiment [3] (at 50.0 µM) it was 91.2% (active); in experiment [4] (setting [7]) it was 40%; in experiment [4] (setting [8]), 38%; in experiment [4] (at 50.0 µM), 88.8% (active). Moreover, the growth inhibition in experiment [5] (setting [7]) was 40%; in experiment [5] (setting [8]), 34%; in experiment [5] (at 50.0 µM) it was 91.2% (active); in experiment [6] (setting [7]) it was 90% (active); in experiment [6] (setting [8]), 26%; in experiment [6] (at 50.0 µM) it was 65.8%.
On to `CCCCCC(C)C1=NC(C)(C)CC(C)O1` (stereo not drawn), for which the growth inhibition in experiment [1] (setting [7]) is -153%; in experiment [1] (setting [8]) it was -154%; in experiment [1] (at 50.0 µM), 5.85%; in experiment [2] (setting [7]), -51%; in experiment [2] (setting [8]), -57%; in experiment [2] (at 50.0 µM) it was -3.85%. Also, the growth inhibition in experiment [3] (setting [7]) is -64%; in experiment [3] (setting [8]) it was -68%; in experiment [3] (at 50.0 µM), -0.45%; in experiment [4] (setting [7]), -62%; in experiment [4] (setting [8]), -64%; in experiment [4] (at 50.0 µM), 32.4%. The growth inhibition in experiment [5] (setting [7]) was -73%; in experiment [5] (setting [8]), -81%; in experiment [5] (at 50.0 µM), -3.2%; in experiment [6] (setting [7]) it was -139%; in experiment [6] (setting [8]), -116%; in experiment [6] (at 50.0 µM) it was 12.1%.
